# Laboratory results: PubChem BioAssay (EPA / NIEHS)
# Several values for one entry are separate records, joined by “and”; a condition that tells them apart may be missing. Equal values may be shown once. Inconclusive results are not listed. More than one record can exist for a structure, and the calls need not agree. Activity calls are given as the source filed them. The calls were made as follows: active = hit-call score of the fitted dose curve at least 0.9, where 1 is the maximum; inconclusive = response in the unintended direction; inactive = score below 0.9.
# Molecular target: Nuclear receptor subfamily 1 group I member 3 (Homo sapiens) (UniProt Q14994)
# Sequence (Q14994 whole entry, looked up): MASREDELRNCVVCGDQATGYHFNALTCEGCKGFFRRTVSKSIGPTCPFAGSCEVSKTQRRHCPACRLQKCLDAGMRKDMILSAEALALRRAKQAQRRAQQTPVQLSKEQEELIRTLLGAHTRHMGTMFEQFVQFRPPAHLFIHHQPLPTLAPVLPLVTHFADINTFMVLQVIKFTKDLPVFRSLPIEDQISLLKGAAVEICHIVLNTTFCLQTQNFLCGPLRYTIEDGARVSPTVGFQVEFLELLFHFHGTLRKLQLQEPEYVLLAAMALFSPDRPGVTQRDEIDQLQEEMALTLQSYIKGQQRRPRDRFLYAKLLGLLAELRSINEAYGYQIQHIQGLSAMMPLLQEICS
# Experiment: ATG_CAR_TRANS: Attagene TRANS-FACTORIAL HepG2 Assay for human Constitutive Androstane Receptor (CAR) (AID 2282969);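 also: activators raise reporter mRNA above DMSO so AC50 marks induction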
# Conditions: HepG2 Attagene TRANS-FACTORIAL CAR reporter
# Procedure, shortened: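 HepG2 cells transiently transfected with multiplexed GAL4-UAS reporter units expressing chimeric NR-Gal4 proteins; compound exposure 24 h. Reporter mRNA measured by RT-PCR, 6-FAM labelling, HpaI digestion and capillary electrophoresis; gain-of-signal fitted against DMSO baseline.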
SMILES,outcome,AC50
O=c1c(-c2ccc(O)cc2)coc2cc(O)ccc12,inactive,
Cc1ccc(S(=O)(=O)O)c(C)c1,inactive,
CCCCOCCO,inactive,
C=C(C)C(=O)OCCC(F)(F)C(F)(F)C(F)(F)C(F)(F)C(F)(F)C(F)(F)F,inactive,
COc1cc(CCC(=O)CC(=O)CCc2ccc(O)c(OC)c2)ccc1O,inactive,
FC(F)(I)C(F)(F)C(F)(F)C(F)(F)C(F)(F)C(F)(F)I,,45.5 µM (active)
CCCCCCCCOC(=O)CCCCCCCCC(=O)OCCCCCCCC,inactive,
CCc1ccc(CCOc2ccc(CC3SC(=O)NC3=O)cc2)nc1 (stereo unspecified),inactive,
Nc1cccc2c(N)cccc12,inactive,
CC(O)C(=O)O (stereo unspecified),inactive,
CN1CCN(c2ccccc2/C=C2\SCCN(c3ccc(Cl)c(Cl)c3)C2=O)CC1,inactive,
CCC(C)(C)C1CCC(O)CC1 (stereo unspecified),inactive,
CN1CCC[C@H]1c1cccnc1,inactive,
CCCCCCCCCCCCCCCS(=O)(=O)Oc1ccccc1,inactive,
CCCCCCCCCCCCc1ccccc1S(=O)(=O)O,inactive,
CCCCCCCC(=O)O,inactive,
CC[C@H](c1ccc(O)cc1)[C@@H](CC)c1ccc(O)cc1,inactive,
CCCCC[C@H](O)CC(=O)CCc1ccc(O)c(OC)c1,inactive,
CC(C)(C)c1cc(C(C)(C)C)c(O)c(C(C)(C)C)c1,inactive,
CCCOC(=O)c1ccc(O)cc1,inactive,
CCC(=C(c1ccc(O)cc1)c1ccc(OCCN(C)C)cc1)c1ccccc1,inactive,
CC[C@H](C)[C@@H](C(=O)O)n1sc2ccccc2c1=O,inactive,
O=C1OC2(c3ccccc31)c1cc(Br)c(O)c(Br)c1Oc1c2cc(Br)c(O)c1Br,inactive,
c1ccc2cc3c(ccc4ccccc43)cc2c1,inactive,
c1ccc2c(c1)ccc1ccccc12,inactive,
NCC(F)(F)C(F)(F)C(F)(F)C(F)(F)C(F)(F)C(F)(F)C(F)(F)F,inactive,
CCCCCCC(=O)O,inactive,
CCOC(=O)CC(O)(CC(=O)OCC)C(=O)OCC,inactive,
OCCC(F)(F)C(F)(F)C(F)(F)C(F)(F)C(F)(F)C(F)(F)F,inactive,
OCCC(F)(F)C(F)(F)C(F)(F)C(F)(F)C(F)(F)C(F)(F)C(F)(F)C(F)(F)F,inactive,

# Molecular target: Estrogen receptor (Homo sapiens) (UniProt P03372)
# Sequence (P03372 whole entry, looked up): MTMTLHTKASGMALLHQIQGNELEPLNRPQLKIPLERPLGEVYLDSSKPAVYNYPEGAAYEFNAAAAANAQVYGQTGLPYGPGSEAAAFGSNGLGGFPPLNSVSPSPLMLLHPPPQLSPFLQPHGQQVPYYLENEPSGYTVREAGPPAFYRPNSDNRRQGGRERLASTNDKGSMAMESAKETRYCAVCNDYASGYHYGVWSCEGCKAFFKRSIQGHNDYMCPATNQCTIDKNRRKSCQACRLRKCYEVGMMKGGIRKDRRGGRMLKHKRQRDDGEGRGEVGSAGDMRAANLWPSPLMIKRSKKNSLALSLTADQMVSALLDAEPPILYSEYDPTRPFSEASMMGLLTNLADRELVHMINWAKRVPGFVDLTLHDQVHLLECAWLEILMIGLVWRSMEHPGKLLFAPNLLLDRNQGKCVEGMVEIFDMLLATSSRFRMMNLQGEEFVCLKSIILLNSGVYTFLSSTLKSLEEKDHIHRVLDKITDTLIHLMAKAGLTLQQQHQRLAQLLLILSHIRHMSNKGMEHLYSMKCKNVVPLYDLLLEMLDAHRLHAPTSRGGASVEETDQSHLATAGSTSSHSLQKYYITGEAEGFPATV
# Experiment: ATG_ERa_TRANS: Attagene TRANS-FACTORIAL HepG2 Assay for human Estrogen Receptor alpha (ERa) (AID 2282970)
# Conditions: HepG2 Attagene TRANS ERa GAL4 reporter, mRNA
# Procedure, shortened: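 HepG2 cells transiently transfected with multiplexed GAL4-UAS reporter units read out chimeric NR-Gal4 activity. After 24 h compound exposure, reporter mRNA was quantified by RT-PCR, 6-FAM labeling, HpaI digestion and capillary electrophoresis, relative to DMSO.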
SMILES,outcome,AC50
Cc1ccc(S(=O)(=O)O)c(C)c1,inactive,
CCCCOCCO,inactive,
C=C(C)C(=O)OCCC(F)(F)C(F)(F)C(F)(F)C(F)(F)C(F)(F)C(F)(F)F,,38.4 µM (active) and 49.2 µM (active)
C[C@@H]1C[C@H]2[C@@H]3CCC4=CC(=O)C=C[C@]4(C)[C@@]3(F)[C@@H](O)C[C@]2(C)[C@@]1(O)C(=O)COP(=O)(O)O,inactive,
COc1cc(CCC(=O)CC(=O)CCc2ccc(O)c(OC)c2)ccc1O,inactive,
FC(F)(I)C(F)(F)C(F)(F)C(F)(F)C(F)(F)C(F)(F)I,,0.00593 µM (active)
CCCCCCCCOC(=O)CCCCCCCCC(=O)OCCCCCCCC,inactive,
CCc1ccc(CCOc2ccc(CC3SC(=O)NC3=O)cc2)nc1 (stereo unspecified),inactive,
Nc1cccc2c(N)cccc12,inactive,
CC(O)C(=O)O (stereo unspecified),inactive,
CN1CCN(c2ccccc2/C=C2\SCCN(c3ccc(Cl)c(Cl)c3)C2=O)CC1,inactive,
CN1CCC[C@H]1c1cccnc1,,61.2 µM (active)
CCCCCCCCCCCCCCCS(=O)(=O)Oc1ccccc1,inactive,
CCCCCCCCCCCCc1ccccc1S(=O)(=O)O,inactive,
CCCCCCCC(=O)O,inactive,
CCCCC[C@H](O)CC(=O)CCc1ccc(O)c(OC)c1,inactive,
CC(C)(C)c1cc(C(C)(C)C)c(O)c(C(C)(C)C)c1,inactive,
CCCOC(=O)c1ccc(O)cc1,,6.31 µM (active) and 20.8 µM (active)
CC[C@H](C)[C@@H](C(=O)O)n1sc2ccccc2c1=O,inactive,
O=C(O)Cc1cc(I)c(Oc2cc(I)c(O)c(I)c2)c(I)c1,inactive,
O=C1OC2(c3ccccc31)c1cc(Br)c(O)c(Br)c1Oc1c2cc(Br)c(O)c1Br,inactive,
c1ccc2cc3c(ccc4ccccc43)cc2c1,,2.44 µM (active) [middle of 4 runs]
ClC1=C(Cl)C(Cl)(Cl)C(Cl)=C1Cl,,15.1 µM (active) and 11.1 µM (active)
c1ccc2c(c1)ccc1ccccc12,inactive,
NCC(F)(F)C(F)(F)C(F)(F)C(F)(F)C(F)(F)C(F)(F)C(F)(F)F,inactive,
CCCCCCC(=O)O,inactive,
CCOC(=O)CC(O)(CC(=O)OCC)C(=O)OCC,inactive,
OCCC(F)(F)C(F)(F)C(F)(F)C(F)(F)C(F)(F)C(F)(F)F,inactive,
CC#C[C@]1(O)CC[C@H]2[C@@H]3CCC4=CC(=O)CCC4=C3[C@@H](c3ccc(N(C)C)cc3)C[C@@]21C,inactive,
OCCC(F)(F)C(F)(F)C(F)(F)C(F)(F)C(F)(F)C(F)(F)C(F)(F)C(F)(F)F,inactive,7.75 µM (active)
